# Bioassay records: PubChem BioAssay, National Center for Advancing Translational Sciences (NCATS)
# Compounds with a hit are over-represented: about 4.6% of the library has one in this group of screens.
# TRHR ag = agonists of human TRH receptor; TRHR cells, calcium flux fluo-8, FDSS agonist mode; actives 0.18% (n = 360,000); activation, % at 2 µM; AID 493084; further: 0% is about no effect
# Target sequence (P34981 whole entry, looked up): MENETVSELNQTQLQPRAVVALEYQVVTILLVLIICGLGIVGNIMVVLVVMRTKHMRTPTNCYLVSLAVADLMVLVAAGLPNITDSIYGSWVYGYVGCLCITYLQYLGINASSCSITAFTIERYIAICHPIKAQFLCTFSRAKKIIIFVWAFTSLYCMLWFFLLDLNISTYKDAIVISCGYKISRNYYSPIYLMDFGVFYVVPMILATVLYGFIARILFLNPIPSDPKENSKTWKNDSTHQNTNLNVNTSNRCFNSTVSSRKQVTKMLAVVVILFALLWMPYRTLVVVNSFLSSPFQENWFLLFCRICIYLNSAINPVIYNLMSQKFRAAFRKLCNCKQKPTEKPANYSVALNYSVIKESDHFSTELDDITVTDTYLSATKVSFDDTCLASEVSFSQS
#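 Read-out: compound-evoked intracellular calcium rise in TRHR cells, fluo-8 dye, kinetic FDSS fluorescence at 1 s/cycle following a 10-cycle baseline. Cells cultured overnight before dye loading (30 min–1.5 h, RT).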
# D1 antagonist = antagonists of human D1 dopamine receptor | activity change, negative = inhibition, % at 10 µM | P21728 | actives 3.2% (n = 360,000) | HEK293 TREx D1 cells, calcium flux, dopamine EC80; active compounds read low; in the data active means activity change below about -30%; further: on the % scale 0 is the no-effect control and ±100 the full control effect
#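 Tetracycline-induced HEK293 T-REx cells with force-coupled D1 receptor were loaded with a no-wash calcium dye. Compound was added after a 10 s baseline and read kinetically for 180 s; EC80 dopamine was then added and calcium flux followed another 180 s.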
# D1 PAM = human D1 dopamine receptor positive modulation; P21728; HEK293 TREx D1 cells, calcium flux, dopamine EC20 potentiation; potentiation, % at 10 µM; actives 0.036% (n = 360,000); AID 504651; in the data active means potentiation above about 30%; further: 0% is about no effect
# TRHR PAM = allosterically enhances the human TRH receptor. actives 0.66% (n = 360,000). TRHR cells, fluo-8 calcium fluorescence, EC20 TRH enhancement. P34981. enhancement, % at 2 µM; in the data active means enhancement above about 30%; further: 0% is about no effect
#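 TRHR-expressing cells loaded with fluo-8 calcium dye were read kinetically (ex 480/em 530) during compound addition, then stimulated with an EC20 of TRH (10 nM final). Enhancement of the Gq-mediated intracellular calcium response was scored.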
# D1 agonist = activates the human D1 dopamine receptor. HEK293 T-REx D1 cells, calcium flux, agonist mode. P21728. actives 1% (n = 360,000). activation, % at 2 µM; further: 0% is about no effect
#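 Agonism was scored from calcium flux recorded over 180 s (1 read/s) after pintool compound addition, following a 10-cycle baseline. Cells were inducible force-coupled HEK293 TREx D1, plated overnight at 30 C and loaded with no-wash calcium dye.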
# * = called active by the depositor. Unless noted, no stated cut-off is given here; in the data, active means activation above about 30%; inactive means the rest.
SMILES,TRHR ag,D1 antagonist,D1 PAM,TRHR PAM,D1 agonist
CCOc1ccc(S(=O)(=O)N2CCN(Cc3ccco3)CC2)cc1,0,-4,2,0,0
O=C(Nc1cccc([N+](=O)[O-])c1)C1C2CCCCC21 (stereo unspecified),1,-9,-1,-5,11
Cc1cc(=O)oc2cc(NS(=O)(=O)c3ccccc3)ccc12,0,-95*,2,8,1
COc1cccc(N2CCN(S(=O)(=O)c3cccc4cccnc34)CC2)c1,0,-7,3,-3,6
CCN(C(=O)COC(=O)/C=C/c1cccc(Cl)c1)c1c(N)n(Cc2ccccc2)c(=O)[nH]c1=O,-1,0,-3,-3,8
O=C(CCN1C(=O)C2C3CCC(C3)C2C1=O)OCC(=O)c1ccc(Br)cc1 (stereo unspecified),0,-31*,-2,-9,11
CCCc1cc(=O)n2c(C(=O)Nc3ccc(OCC)cc3)c(C(=O)Nc3ccc(C)cc3)sc2n1,0,-19,2,3,1
O=C(OCn1nnc2ccccc2c1=O)c1cc2ccccc2o1,0,-32*,-5,-2,2
O=C(N/N=C\c1c(O)ccc2ccccc12)c1cncc(Br)c1,105*,-21,5,38*,314*
CSc1ccc(C2c3c(oc4cc(C)cc(C)c4c3=O)C(=O)N2CCO)cc1 (stereo unspecified),1,-46*,-1,5,0
CC1CC(C)CN(CCOCCSc2ccccc2)C1 (stereo unspecified),0,-38*,-13,-5,14
Cc1ccc(C2CC(=O)Nc3cc4c(cc32)OCCO4)cc1 (stereo unspecified),-2,2,2,10,32*
CCCNC(=O)c1ccc2c(=O)c(O)c(-c3ccsc3)[nH]c2c1,4,-19,-5,3,9
CC(=O)Oc1ccc(Cn2cnc3cc4ccccc4cc32)cc1,1,-42*,-10,4,11
Cc1cc(C)cc(OCC(=O)NCc2nc(-c3ccccc3)no2)c1,-1,-58*,-3,-2,26
O=C(Nc1cccc(Cl)c1Cl)c1snnc1-c1ccccc1,0,8,-4,-2,26
CC(C)N=C(NC#N)SCc1ccc(Br)cc1,-1,-4,-3,3,2
CC(=O)OCCn1c(C)[n+](CCOC(C)=O)c2cc(Cl)c(Cl)cc21,0,12,-8,-3,0
CC(Oc1ccc(Br)cc1)C(=O)Nc1ncn[nH]1 (stereo unspecified),0,2,-2,7,0
Cc1cccc(C2NC(c3cccc(C)c3)C(C)C(=O)C2C)c1 (stereo unspecified),0,5,4,-2,1
O=C(Nc1ccc2nc(SCC(=O)N3CCCc4ccccc43)sc2c1)c1ccccc1,1,-9,-1,1,7
CC(C)CCNC(=O)c1ccc2c(c1)N(Cc1ccccc1F)C(=O)c1ccccc1S2(=O)=O,1,-18,6,-4,2
COCCNC(=O)c1c(N)n(CCCn2ccnc2)c2nc3ccccc3nc12,0,-47*,-9,17,1
Cc1ccsc1CCNC(=O)C1CCC(=O)N(CCc2cccc(F)c2)C1 (stereo unspecified),0,-37*,-3,2,3
CCC(C)NS(=O)(=O)c1ccc(OCC(=O)Nc2ccc3c(c2)OCCO3)cc1 (stereo unspecified),-1,-43*,-6,-4,6
SMILES,TRHR ag,D1 antagonist,D1 PAM,TRHR PAM,D1 agonist
CCOC(=O)Cn1nc(N2CCN(c3ccc(F)cc3)CC2)ccc1=O,0,2,-1,9,3
Cc1ccc(Cn2c(SCc3cccnc3)nc3c2c(=O)n(C)c(=O)n3C)cc1,-1,14,-1,-1,2
CC(C)CC1(C)N=C(c2ccccc2)C(=S)N1 (stereo unspecified),0,-40*,-9,-4,2
O=C(N/N=C/c1ccco1)c1cc(-c2ccc3ccccc3c2)n[nH]1,0,0,43*,-1,0
Cc1ccccc1CN(C)CC(=O)Nc1cccc(S(=O)(=O)N(C)c2ccccc2)c1,1,-41*,-12,-4,14
O=C(Cn1ncc2ccc(Cl)cc21)NCc1ccc(F)cc1,0,-9,0,4,-2
CN1CCc2c(sc3nc(SCC(=O)NCc4ccco4)n(-c4ccccc4)c(=O)c23)C1,0,-33*,-8,-6,3
COc1ccc(-c2nc(SCC(=O)Nc3ccc4c(c3)OCO4)c(-c3ccc(F)cc3)[nH]2)cc1OC,-1,-36*,-3,-1,4
O=C(OCn1nnc2ccccc2c1=O)c1cc(-c2ccccc2Cl)nc2ccccc12,0,4,-7,0,3
Cc1nc(-c2ccc(S(=O)(=O)Nc3ccccc3C)cc2)co1,0,-23,-7,3,14
O=c1[nH]c(Nc2ccccc2)cc2ccccc12,0,34,-1,-10,38*
COCCCn1c(Cc2csc(Nc3ccccc3)n2)nnc1SCC(N)=O,0,-36*,-1,-3,1
Cc1ccc(NC(=O)COC(=O)C2CCC2)cc1S(=O)(=O)N1CCCCC1,0,-32*,-8,-3,4
CCC(C)NC(=O)C1CCN(S(=O)(=O)c2cccc3nonc23)CC1 (stereo unspecified),0,-3,3,31*,-3
CC1=C(C(=O)Nc2ccccc2)C(c2cccn2C)n2ncnc2N1 (stereo unspecified),0,16,0,2,0
CCN1C(=O)C(Cc2nc3ccccc3c(=O)n2C)c2cc(C)ccc21 (stereo unspecified),0,2,-6,1,-1
Cc1ccc(C(=O)NN2C(=O)c3ccc(S(=O)(=O)c4ccc(C(=O)O)cc4)cc3C2=O)cc1,-1,-43*,-10,-4,2
CCOC(=O)C1(CCOc2ccccc2)CCN(Cc2ccc(O)c(OC)c2)CC1,2,-24,4,-2,16
Cc1ccc(S(=O)(=O)CC(=O)c2cc(C)c(O)c(C)c2)cc1,-1,8,-1,13,2
CN(C)CCN(C)Cc1ccccc1Sc1cccc2ccccc12,1,-36*,-15,4,51*
COc1ccc(OC)c(CCNC(=O)CN2C(=O)COc3ccc(S(=O)(=O)N4CCCCCC4)cc32)c1,-1,2,-1,-11,2
CC1=C(C(=O)Nc2cccnc2)C(c2ccc(F)cc2)n2nc(-c3cccc(C)c3)nc2N1 (stereo unspecified),1,-6,-1,1,0
Cc1cccc(OCC(=O)NNC(=O)c2cc3ccccc3oc2=O)c1,0,-4,-7,10,3
